# Assay results reported in the supplement of paper PMC8728848.
# Only a selection was taken, and the strongest signals are over-represented in it overall.
# B1: PX14375C-bth-509-28-509 (Bacteroides thetaiotaomicron) (protein)
# chain: RSPQGQFTEDDNPNALVNGKIYNVYTMMRSFDITAGTPAIAIHYLRSEDSEKGSIPSDGSDVAEMYDDFLYTPTNGLLGSYWGKNYAIIYQCNDILDAIAEKETAGQTETEDIINKGEASFFRAYCYFNLVRAFGEVPLVTYKINDASEANIPKTTADKIYEQIDTDLKTAEESLPETWSTEYTGRLTWGAARSLHARTYMMRSDWDNMYKASTDVINKGLYNLKTPYNEIFTDDGENSGGSIFELQCTATAALPQSDVIGSQFCEVQGVRGAGQWDLGWGWHMATQLMADAYETGDPRKNATLLYFRKTDDEPITPENTNEPYGESPISPAMGAYFNKKAYTDPALRKEYTNKGFWVNIRLIRYSDVVLMAAEAANEKNIPGEAVDYLEMVRARARGTNTNILPKITTNDQGELREAIRHERRVELGLEPDRFYDLVRWGIASEVLHAAGKVNYQDKNALLPLPQSEIDKSKGVLVQNPDY
# Legend:
# Assay in all cases: glycan array binding signal (z-score within array); higher = stronger binding
# Conditions in all cases: glycan notation: IUPAC condensed, linker removed
# [1] = molecular target: Gal(b1-4)GlcNAc(b1-3)Gal(b1-4)GlcNAc(b1-3)Gal(b1-4)GlcNAc(b1-2)Man(a1-3)[Gal(b1-4)GlcNAc(b1-3)Gal(b1-4)GlcNAc(b1-3)Gal(b1-4)GlcNAc(b1-2)Man(a1-6)]Man(b1-4)GlcNAc(b1-4)GlcNAc
# Outline: (§1)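 Glycan array data were curated from 3228 arrays in the Consortium for Functional Glycomics database and kept only where the protein sequence was available. Glycan names were converted to IUPAC-condensed notation, and columns mapping to the same glycan were averaged. The binding signal is a within-array Z-score, averaged across arrays of the same protein sequence at different concentrations or buffers and across linkers. Negative Z-scores can be read as non-binding.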
# [2] = molecular target: Gal(b1-4)GlcNAc(b1-3)Gal(b1-4)GlcNAc(b1-3)Gal(b1-4)GlcNAc(b1-3)Gal(b1-4)GlcNAc(b1-2)Man(a1-3)[Gal(b1-4)GlcNAc(b1-3)Gal(b1-4)GlcNAc(b1-3)Gal(b1-4)GlcNAc(b1-3)Gal(b1-4)GlcNAc(b1-2)Man(a1-6)]Man(b1-4)GlcNAc(b1-4)GlcNAc
# Outline: as §1
# [3] = molecular target: Gal(b1-4)GlcNAc(b1-3)Gal(b1-4)GlcNAc(b1-3)Gal(b1-4)GlcNAc(b1-3)Gal(b1-4)GlcNAc(b1-3)Gal(b1-4)GlcNAc(b1-2)Man(a1-3)[Gal(b1-4)GlcNAc(b1-3)Gal(b1-4)GlcNAc(b1-3)Gal(b1-4)GlcNAc(b1-3)Gal(b1-4)GlcNAc(b1-3)Gal(b1-4)GlcNAc(b1-2)Man(a1-6)]Man(b1-4)GlcNAc(b1-4)GlcNAc
# Outline: as §1
# [4] = molecular target: Gal6P(b1-4)GlcNAc
# Outline: as §1
# [5] = molecular target: GalNAc(b1-3)Gal(a1-4)Gal(b1-4)GlcNAc(b1-3)Gal(b1-4)Glc
# Outline: as §1
# [6] = molecular target: GalNAc(b1-3)Gal(a1-6)Gal(b1-4)Glc
# Outline: as §1
# [7] = molecular target: GalNAc(b1-3)GalNAc
# Outline: as §1
# [8] = molecular target: GalNAc3S(b1-4)[Fuc(a1-3)]GlcNAc
# Outline: as §1
# [9] = molecular target: Glc(b1-6)Glc
# Outline: as §1
# [10] = molecular target: GlcNAc(a1-4)Gal(b1-3)GlcNAc
# Outline: as §1
# [11] = molecular target: GlcNAc(a1-4)Gal(b1-4)GlcNAc(b1-3)Gal(b1-4)[Fuc(a1-3)]GlcNAc(b1-3)Gal(b1-4)[Fuc(a1-3)]GlcNAc
# Outline: as §1
# [12] = molecular target: GlcNAc(b1-3)Gal(b1-4)GlcNAc(b1-3)Gal(b1-4)GlcNAc(b1-2)Man(a1-3)[GlcNAc(b1-3)Gal(b1-4)GlcNAc(b1-3)Gal(b1-4)GlcNAc(b1-2)Man(a1-6)]Man(b1-4)GlcNAc(b1-4)GlcNAc
# Outline: as §1
# [13] = molecular target: GlcNAc(b1-3)Gal(b1-4)GlcNAc(b1-3)Gal(b1-4)GlcNAc(b1-3)Gal(b1-4)GlcNAc(b1-2)[GlcNAc(b1-3)Gal(b1-4)GlcNAc(b1-3)Gal(b1-4)GlcNAc(b1-3)Gal(b1-4)GlcNAc(b1-6)]Man(a1-6)[GlcNAc(b1-3)Gal(b1-4)GlcNAc(b1-3)Gal(b1-4)GlcNAc(b1-3)Gal(b1-4)GlcNAc(b1-2)Man(a1-3)]Man(b1-4)GlcNAc(b1-4)[Fuc(a1-6)]GlcNAc
# Outline: as §1
# [14] = molecular target: GlcNAc(b1-3)Gal(b1-4)GlcNAc(b1-6)[Gal(b1-3)]GalNAc
# Outline: as §1
# [15] = molecular target: GlcNAc(b1-4)GlcNAc(b1-4)GlcNAc(b1-4)GlcNAc(b1-4)GlcNAc
# Outline: as §1
# [16] = molecular target: Kdn(a2-3)Gal(b1-3)GlcNAc
# Outline: as §1
# [17] = molecular target: Man(a1-2)Man(a1-2)Man(a1-3)Man
# Outline: as §1
# [18] = molecular target: Man(a1-2)Man(a1-3)[Man(a1-6)]Man(a1-6)[Man(a1-2)Man(a1-3)]Man(b1-4)GlcNAc(b1-4)GlcNAc
# Outline: as §1
# [19] = molecular target: Man(a1-2)Man(a1-6)[Man(a1-3)]Man(a1-6)[Man(a1-2)Man(a1-2)Man(a1-3)]Man(b1-4)GlcNAc(b1-4)GlcNAc
# Outline: as §1
# [20] = molecular target: Neu5Ac(a2-3)Gal(b1-3)GlcNAc(b1-2)Man
# Outline: as §1
# [21] = molecular target: Neu5Ac(a2-3)Gal(b1-3)GlcNAc(b1-6)GalNAc
# Outline: as §1
# [22] = molecular target: Neu5Ac(a2-3)Gal(b1-4)GlcNAc(b1-3)Gal(b1-4)GlcNAc(b1-3)Gal(b1-4)GlcNAc(b1-2)Man(a1-3)[Neu5Ac(a2-3)Gal(b1-4)GlcNAc(b1-3)Gal(b1-4)GlcNAc(b1-3)Gal(b1-4)GlcNAc(b1-2)Man(a1-6)]GalNAc
# Outline: as §1
# [23] = molecular target: Neu5Ac(a2-3)Gal(b1-4)GlcNAc6S
# Outline: as §1
# [24] = molecular target: Neu5Ac(a2-3)Gal(b1-4)[Fuc(a1-3)]GlcNAc(b1-3)GalNAc
# Outline: as §1
# [25] = molecular target: Neu5Ac(a2-8)Neu5Ac
# Outline: as §1
# [26] = molecular target: Neu5Ac(a2-8)Neu5Gc(a2-3)Gal(b1-4)GlcNAc
# Outline: as §1
# [27] = molecular target: Neu5Gc(a2-6)GalNAc
# Outline: as §1
binder,measurement,setting,value
B1,glycan array binding signal (z-score),[1],0.774
same,glycan array binding signal (z-score),[2],0.053
same,glycan array binding signal (z-score),[3],3.46
same,glycan array binding signal (z-score),[4],-0.343
same,glycan array binding signal (z-score),[5],0.244
same,glycan array binding signal (z-score),[6],-0.426
same,glycan array binding signal (z-score),[7],1.2
same,glycan array binding signal (z-score),[8],-0.31
same,glycan array binding signal (z-score),[9],-0.146
same,glycan array binding signal (z-score),[10],-0.442
same,glycan array binding signal (z-score),[11],-0.057
same,glycan array binding signal (z-score),[12],3.19
same,glycan array binding signal (z-score),[13],-0.11
same,glycan array binding signal (z-score),[14],-0.076
same,glycan array binding signal (z-score),[15],0.127
same,glycan array binding signal (z-score),[16],0.209
same,glycan array binding signal (z-score),[17],-0.321
same,glycan array binding signal (z-score),[18],-0.274
same,glycan array binding signal (z-score),[19],-0.383
same,glycan array binding signal (z-score),[20],-0.329
same,glycan array binding signal (z-score),[21],3.9
same,glycan array binding signal (z-score),[22],5.44
same,glycan array binding signal (z-score),[23],-0.321
same,glycan array binding signal (z-score),[24],-0.014
same,glycan array binding signal (z-score),[25],4.99
same,glycan array binding signal (z-score),[26],5.56
same,glycan array binding signal (z-score),[27],-0.21
